TEAD-YAP block = TEAD-YAP interaction inhibition; inhibition, % at 9.12 µM; 1.4% of 640,000 active; HEK-TIYL cells, TEAD-Gal4/YAP UAS-luciferase luminescence; in the data active = inhibition above about 32%
GPR151 activ = activates the human receptor GPR151; Q8TDV0; PathHunter beta-arrestin GPR151 cells, luminescence; activation, % at 11.2 µM; 1% of 650,000 active; in the data active = activation above about 4.9%
MITF inh = inhibitors of human MITF. AlphaScreen MITF homodimerization, bead proximity signal. inhibition, % at 2.6 µM. 0.91% of 650,000 active; in the data active = inhibition above about 50%
FBW7 activator = human FBW7 E3 ligase activation, primary screen. Q969H0. AID 1259310. AlphaScreen FBW7–phospho-cyclin E peptide binding, activator screen. 0.13% of 650,000 active. normalized activity (activation), % at 26.1 µM; in the data active = normalized activity above about 1.9%;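 note: purified mutant Fbw7 with reduced substrate affinity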
Target sequence (Q969H0 whole entry, looked up): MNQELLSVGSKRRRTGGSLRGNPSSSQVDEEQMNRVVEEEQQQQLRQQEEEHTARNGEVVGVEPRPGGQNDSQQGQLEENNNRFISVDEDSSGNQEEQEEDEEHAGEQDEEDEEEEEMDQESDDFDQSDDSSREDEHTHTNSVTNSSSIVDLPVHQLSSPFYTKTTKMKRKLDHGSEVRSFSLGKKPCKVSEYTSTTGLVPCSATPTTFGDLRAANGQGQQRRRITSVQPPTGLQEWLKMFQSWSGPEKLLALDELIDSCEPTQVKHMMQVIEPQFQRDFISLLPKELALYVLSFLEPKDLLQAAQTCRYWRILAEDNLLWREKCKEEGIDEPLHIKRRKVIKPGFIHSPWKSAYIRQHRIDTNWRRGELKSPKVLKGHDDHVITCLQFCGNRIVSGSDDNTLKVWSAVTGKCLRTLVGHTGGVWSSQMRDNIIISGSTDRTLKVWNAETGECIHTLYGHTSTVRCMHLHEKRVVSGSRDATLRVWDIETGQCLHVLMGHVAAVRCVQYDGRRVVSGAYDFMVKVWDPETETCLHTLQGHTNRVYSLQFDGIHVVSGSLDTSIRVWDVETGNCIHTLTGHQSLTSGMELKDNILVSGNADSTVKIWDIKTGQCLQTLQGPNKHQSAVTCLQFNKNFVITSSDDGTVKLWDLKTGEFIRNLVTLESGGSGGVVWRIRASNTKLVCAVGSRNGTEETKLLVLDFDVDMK
MITF inh conf = human MITF inhibition, confirmation | shares compounds with MITF inh | AlphaScreen MITF homodimerization, biotin/His-MITF beads | inhibition, % at 2.6 µM | 16% of 4,700 active;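 active = inhibition above a cutoff derived from the DMSO control wells, cut at about 28% in these data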;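 note: inhibitors lower the bead chemiluminescence by keeping MITF from dimerizing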
AlphaScreen DR = AlphaScreen optical interference, dose response counter-screen; shares compounds with MITF inh; AlphaScreen optical interference counterscreen, cell-free; IC50, µM; 6% of 480 active; call rule not given here
AS interf ctr = optically interferes with AlphaScreen signal; shares compounds with MITF inh; LysRS AlphaScreen counterscreen, signal interference, triplicate; inhibition, % at 2.6 µM; 7.6% of 4,700 active; AID 1259376;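 active = inhibition above a cutoff derived from the DMSO control wells, cut at about 30% in these data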
Hits are given with their value. Only some compounds are listed: those with a hit (about 3.4% of all), similar ones and a draw of the others.

Screening COc1cc(OC)c(OC)cc1CN1CCN(Cc2cc(OC)c(O)c(OC)c2)CC1 returned TEAD-YAP block inactive, GPR151 activ inactive, MITF inh 60, FBW7 activator inactive, MITF inh conf inactive and AS interf ctr inactive.
For Cc1cc(C(=O)NNC(=S)NC(=O)/C=C/c2ccccc2Cl)n[nH]1 the results were TEAD-YAP block inactive, GPR151 activ inactive, MITF inh 72, FBW7 activator inactive, MITF inh conf 34 and AS interf ctr 70.
Cc1ccc(-n2ncc(C#N)c2/N=C/N2CCN(C)CC2)cc1 was read as TEAD-YAP block inactive, GPR151 activ inactive, MITF inh 56, FBW7 activator inactive, MITF inh conf inactive and AS interf ctr inactive.
Screening CCN1CCN(C/C=C/c2ccccc2[N+](=O)[O-])CC1 returned TEAD-YAP block inactive, GPR151 activ inactive, MITF inh 60, FBW7 activator inactive, MITF inh conf inactive and AS interf ctr inactive.
`O=C(CN1CCCC1)Nc1c2c(nc3ccccc13)N(c1ccccc1)CC2` gave TEAD-YAP block inactive, GPR151 activ inactive, MITF inh 72, FBW7 activator inactive, MITF inh conf inactive and AS interf ctr inactive.
Screening O=C(CN1CCN(Cc2nc3ccccc3[nH]2)CC1)N1CCCc2ccccc21 returned TEAD-YAP block inactive, GPR151 activ inactive, MITF inh 91, FBW7 activator inactive, MITF inh conf inactive and AS interf ctr inactive.
For Fc1ccc(CN2CCN(Cc3ccc4ccccc4c3)CC2)cc1 the results were TEAD-YAP block inactive, GPR151 activ inactive, MITF inh 79, FBW7 activator inactive, MITF inh conf inactive and AS interf ctr inactive.
Screening O=[N+]([O-])c1ccc(N/N=C/c2ccco2)c(S(=O)(=O)N2CCOCC2)c1 returned TEAD-YAP block inactive, GPR151 activ inactive, MITF inh 63, FBW7 activator inactive, MITF inh conf 33, AlphaScreen DR inactive and AS interf ctr inactive.
For CCN1CCN(C/C=C/c2ccccc2OC)CC1 the results were TEAD-YAP block inactive, GPR151 activ inactive, MITF inh 51, FBW7 activator inactive, MITF inh conf inactive and AS interf ctr inactive.
`COC(=O)c1ccc(-c2ccc(/C=C3/C(=O)N(c4ccc(C)c(Cl)c4)N=C3C)o2)cc1` gave TEAD-YAP block inactive, GPR151 activ inactive, MITF inh inactive and FBW7 activator inactive.
For Cc1ccc(S(=O)(=O)N(CC(=O)NC2CCCC2)c2ccccc2F)cc1 the results were TEAD-YAP block inactive, GPR151 activ inactive, MITF inh inactive and FBW7 activator inactive.
COc1ccc(C(=O)c2ccc(OC)c(OC)c2)cc1OC was read as TEAD-YAP block inactive, GPR151 activ inactive, MITF inh inactive and FBW7 activator inactive.
For CCOC(=O)c1ccccc1NC(=O)c1ccccc1CCc1ccccc1 the results were TEAD-YAP block inactive, GPR151 activ inactive, MITF inh inactive and FBW7 activator inactive.
`CCc1nn(CC(=O)C(C)(C)C)c(=O)c2cc3ccsc3n12` gave TEAD-YAP block inactive, GPR151 activ inactive, MITF inh inactive and FBW7 activator 17.
For COc1ccc(N(C(=O)/C=C/c2ccccc2)C2=CC3CCC(C2)N3C)cc1 (stereo unspecified) the results were TEAD-YAP block inactive, GPR151 activ inactive, MITF inh 56, FBW7 activator inactive, MITF inh conf inactive and AS interf ctr inactive.
COc1ccccc1C(=O)NC1(C(F)(F)F)NC(=O)N(c2ccccc2)C1=O (stereo unspecified) was read as TEAD-YAP block inactive, GPR151 activ inactive, MITF inh 88, FBW7 activator inactive, MITF inh conf inactive and AS interf ctr inactive.
For O=C(CC(c1ccc(Cl)cc1)C1CCCCC1=O)c1ccccc1 (stereo unspecified) the results were TEAD-YAP block inactive, GPR151 activ inactive, MITF inh inactive and FBW7 activator inactive.
CC(=O)Nc1cc(-c2ccc(Cl)cc2)nn1-c1ccccc1 was read as TEAD-YAP block inactive, GPR151 activ inactive, MITF inh 81, FBW7 activator inactive, MITF inh conf inactive and AS interf ctr inactive.
Screening Cc1sc(NC(=O)c2ccco2)c(C(c2ccccc2)N2CCN(C)CC2)c1C (stereo unspecified) returned TEAD-YAP block inactive, GPR151 activ inactive, MITF inh inactive and FBW7 activator inactive.
COc1ccc(CC(=O)NCCc2c(C)[nH]c3ccccc23)cc1 was read as TEAD-YAP block inactive, GPR151 activ inactive, MITF inh inactive and FBW7 activator inactive.
Screening CCN(Cc1ccccc1)C(=O)c1sc2nc(C)c(C)c(C)c2c1N returned TEAD-YAP block inactive, GPR151 activ inactive, MITF inh inactive and FBW7 activator inactive.
`COc1ccc(/C(C)=N/NC(=O)c2ccccc2[N+](=O)[O-])c(OC)c1` gave TEAD-YAP block inactive, GPR151 activ inactive, MITF inh inactive and FBW7 activator inactive.
CCCCc1nc2ccccc2c(NC(=O)CNC2CCCCC2)c1CCC was read as TEAD-YAP block inactive, GPR151 activ inactive, MITF inh 66, FBW7 activator inactive, MITF inh conf inactive and AS interf ctr inactive.
`CCOC(=O)N1CCN(Cc2ccc(O)c3ncccc23)CC1` gave TEAD-YAP block inactive, GPR151 activ inactive, MITF inh 71, FBW7 activator inactive, MITF inh conf 50 and AS interf ctr 97.
For COc1ccc(CNC(=O)N2CCN(Cc3nc4ccccc4[nH]3)CC2)cc1OC the results were TEAD-YAP block inactive, GPR151 activ inactive, MITF inh inactive and FBW7 activator inactive.
Screening COc1cccc(/C=N/Nc2nnc3c(n2)[nH]c2ccccc23)c1 returned TEAD-YAP block inactive, GPR151 activ inactive, MITF inh inactive and FBW7 activator inactive.
Screening COCCSc1nnc(-c2ccncc2)n1C returned TEAD-YAP block inactive, GPR151 activ inactive, MITF inh 58.8, FBW7 activator inactive, MITF inh conf inactive and AS interf ctr inactive.
COc1ccc(COCC(O)CN2CCN(CCc3ccccn3)CC2)cc1 (stereo unspecified) was read as TEAD-YAP block inactive, GPR151 activ inactive, MITF inh 78, FBW7 activator inactive, MITF inh conf inactive and AS interf ctr inactive.
COc1cc(CN2CCN(c3ccccc3OC)CC2)c([N+](=O)[O-])cc1OC was read as TEAD-YAP block inactive, GPR151 activ inactive, MITF inh inactive and FBW7 activator inactive.
For COC(=O)NNC(=O)Nc1cccc(OC)c1 the results were TEAD-YAP block inactive, GPR151 activ inactive, MITF inh inactive and FBW7 activator inactive.
COCCNCCOc1cccc(Cl)c1Cl was read as TEAD-YAP block inactive, GPR151 activ inactive, MITF inh 72, FBW7 activator inactive, MITF inh conf inactive and AS interf ctr inactive.
`COc1ccc(CN2CCN(CCCc3ccccc3)CC2)c(OC)c1` gave TEAD-YAP block inactive, GPR151 activ inactive, MITF inh 74.3, FBW7 activator inactive, MITF inh conf inactive and AS interf ctr inactive.
